TGFb inhibitor – TGF-b pathway inhibition; HepG2 CAGA-GFP TGF-b/SMAD3 reporter, GFP fluorescence, 18 h; TGF-beta stimulated, 500 pg/mL final; Potency, µM (highest dose often 46.1 µM), for the others: at the highest dose activity, negative = inhibition, most hits filed as inhibitors; actives 1.2% (n = 410,000); further: potency means the concentration at half of the fitted maximal effect; on the % scale 0 is the no-effect control and ±100 the full control effect; nearly all actives have a fitted effect of over 65% in size
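Inhibition of TGF-beta-driven CAGA-GFP reporter expression in HEPG2 cells is measured by cellular GFP fluorescence after 18 h stimulation with 500 pg/mL recombinant TGF-beta in 1% FBS medium at 37 degrees C.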
DT40 TDP1 CPT – growth inhibition of DT40 Tdp1-/-;hTDP1 cells with camptothecin (screen for TDP1 inhibitors) | Potency, µM (top dose mostly 46.2 µM), without a hit: at the top dose activity change, negative = growth inhibition, hits mostly inhibitors | chicken DT40 Tdp1-/-;hTDP1 cells + 20 nM CPT, ATP luminescence, 48 h | AID 686979 | actives 12% (n = 420,000); further: potency means the concentration at half of the fitted maximal effect; on the % scale 0 is the no-effect control and ±100 the full control effect; nearly all actives have a fitted effect of over 55% in size
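Chicken DT40 Tdp1-/- cells stably complemented with human TDP1 were seeded at 400 cells/well in medium containing 20 nM camptothecin, exposed to pin-transferred compounds, and grown at 37 °C for at least 48 hr. Viability was read as ATP luminescence.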
TDP1 cell noCPT – qHTS for Inhibitors of human tyrosyl-DNA phosphodiesterase 1 (TDP1): qHTS in cells in absence of CPT; DT40 Tdp1-/- hTDP1 cells, no CPT, ATP luminescence, 48 h; Potency, µM (doses to about 46.2 µM), inactives show at the highest dose activity change, negative = growth inhibition, usual class: inhibitors; actives 15% (n = 420,000); further: potency means the concentration at half of the fitted maximal effect; on the % scale 0 is the no-effect control and ±100 the full control effect; nearly all actives have a fitted effect of over 55% in size
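DT40 Tdp1-/-;hTDP1 cells, no CPT (DMSO vehicle only), 400 cells/well; compounds pin-transferred; ≥48 hr, 37 °C; CellTiter-Glo 30 min RT dark, luminescence read.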
IL1B secr inh – blocks inflammasome-driven IL-1 beta release; THP-1 LPS/ATP IL-1B secretion, AlphaLISA, 16 h; stronger effect = lower value; activity change, % at 57.5 µM; actives 4.7% (n = 360,000); AID 743279; in the data active means activity change below about -50%; inconclusive means mostly about -30% to -49%; further: on the % scale 0 is the no-effect control and ±100 the full control effect
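THP-1 cells pretreated 1 hr with compounds (up to 57.5 uM final), then stimulated with LPS (250 ng/mL final) plus ATP (1.25 mM final); secreted IL-1B measured by AlphaLISA after 16 hr, decreased signal indicating inhibition.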
TDP1 block – TDP1 (human) enzyme inhibition; Q9NUW8; recombinant TDP1, AlphaScreen DNA substrate cleavage; Potency, µM (doses to about 130 µM), for the others: top-dose activity change, negative = inhibition, usual class: inhibitors; actives 0.28% (n = 350,000); further: potency means the concentration at half of the fitted maximal effect; on the % scale 0 is the no-effect control and ±100 the full control effect; nearly all actives have a fitted effect of over 40% in size
Target sequence (Q9NUW8 whole entry, looked up): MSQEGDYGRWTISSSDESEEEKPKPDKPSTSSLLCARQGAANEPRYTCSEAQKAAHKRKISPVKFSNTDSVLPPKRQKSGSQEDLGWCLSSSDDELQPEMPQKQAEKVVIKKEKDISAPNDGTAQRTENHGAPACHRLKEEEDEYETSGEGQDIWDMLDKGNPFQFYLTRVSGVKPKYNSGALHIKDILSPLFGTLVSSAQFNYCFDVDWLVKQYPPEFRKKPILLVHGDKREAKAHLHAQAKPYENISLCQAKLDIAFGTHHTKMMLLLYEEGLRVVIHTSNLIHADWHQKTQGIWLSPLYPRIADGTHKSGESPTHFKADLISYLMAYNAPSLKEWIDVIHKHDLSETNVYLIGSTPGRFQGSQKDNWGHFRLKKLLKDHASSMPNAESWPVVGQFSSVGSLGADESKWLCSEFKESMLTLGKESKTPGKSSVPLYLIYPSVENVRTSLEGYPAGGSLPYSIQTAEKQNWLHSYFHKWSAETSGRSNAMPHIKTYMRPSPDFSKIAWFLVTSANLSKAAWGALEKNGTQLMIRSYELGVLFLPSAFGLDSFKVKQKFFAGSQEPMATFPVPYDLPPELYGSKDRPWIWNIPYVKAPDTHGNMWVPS
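Here, a 5' biotin and 3' phosphotyrosine-FITC DNA oligonucleotide reports Tdp1 activity: intact substrate bridges AlphaScreen beads, while cleavage leaves a 3' phosphate and drops signal. All incubations at room temperature.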
HepG2 tox – counter-screen for TGF-b inhibitors: cytotoxicity in HepG2 cells | Potency, µM (top dose mostly 46.1 µM), for the others: top-dose activity change, negative = cytotoxicity, usual class: cytotoxic | HepG2 CAGA-GFP viability, ATP luminescence, 18 h | actives 0.76% (n = 410,000); further: potency means the concentration at half of the fitted maximal effect
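HepG2 CAGA-GFP cells (1000/well, DMEM with 1% FBS) received compound, then TGF-beta at 500 pg/mL final, and were incubated 18 hours at 37 degrees C. Viability was read by CellTiter-Glo luminescence. Media-only wells were set as complete cell-killing and DMSO as no toxicity.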
Starred values were filed as active, the others as inactive; u = inconclusive; x = no result shown; [ ] = another dose, or the depositor's remark. Compounds with a hit are over-represented: about 18% of the library has one in this group of screens. Unless noted, the call rests on the fitted dose curve; in most records, active means well fitted curve in the direction sought with a large enough effect; inconclusive means small, poorly fitted or top-dose-only effect, or another doubt; inactive means no such curve, though single readings can be large; an effect the other way counts as inactive or inconclusive.

SMILES | TGFb inhibitor | DT40 TDP1 CPT | TDP1 cell noCPT | IL1B secr inh | TDP1 block | HepG2 tox
NC(COCc1ccccc1)c1csc(Nc2cc(NCCCO)ncn2)n1 (stereo unspecified) | -5% | u | u | -29 | x | -4%
Cc1cc(C(C)(C)C)oc1C(=O)N1CCN(C(=O)c2oc(C(C)(C)C)cc2C)CC1 | -4% | 18µM* | 16µM* | 46 | 2% | -18%
Cc1cc(C)n(-c2nc(SCCN(C)C)c3c4c(sc3n2)COC(C)(C)C4)n1 | u | 22µM* | 18µM* | -60* | 2% | -61%
COc1ccc(NC(=O)c2cc(-c3ccccc3Cl)on2)cc1 | 10% | -3% | u | -5 | x | -18%
COC(=O)[C@H](CCSC)NC(=O)c1cc2c(cn1)[nH]c1ccccc12 | -23% | 10µM* | 7.3µM* | -80* | x | -20%
COc1cc2ncnc(NCc3ccccc3Cl)c2cc1OC | -20% | 21µM* | 13µM* | -9 | 5% | -78%
COCCn1cnc2c1c(=O)n(CC(=O)c1ccc3c(c1)OCCO3)c(=O)n2Cc1ccccc1 | -14% | -12% | -25% | 38 | 1% | -3%
O=C1C=CC(n2cc(F)c(=O)[nH]c2=O)O1 (stereo unspecified) | 1% | 18µM* | u | u | x | -19%
CC(=O)c1c(C)[nH]c(C(=O)NC(C)c2ccccc2)c1C (stereo unspecified) | -7% | u | 16µM* | 40 | -2% | 4%
CCc1ccc(OCC(=O)N/N=C(\C)c2ccc(O)cc2O)cc1 | -19% | 7.3µM* | 2.6µM* | 74 | 8% | -32%
Cc1cc(C)c2c(CN3CCN(Cc4ccccc4)CC3)cc(=O)oc2c1 | -16% | u | -29% | 0 | x | -28%
CC(C)N1CCC2(CC1)N=C(c1ccc3c(c1)OCO3)CC(c1cc(Cl)ccc1O)N2 (stereo unspecified) | u | 5.8µM* | 5.2µM* | -117* | 0% | 11µM*
CCCN(CCC)C(=O)CSc1nnc2cc(C)c3cc(C)cc(C)c3n12 | -33% | u | u | x | -1% | -32%
Cc1ccc(S(=O)(=O)Nc2ccc(N=Nc3ccc(O)cc3)cc2)cc1 | u | 12% | 4% | 0 | 1% | 7%
CC1CCCN(C(=S)Nc2ccc(S(=O)(=O)N3CCCCC3)cc2)C1 (stereo unspecified) | 0% | u | u | 35 | 3% | -2%
Nc1sc(-c2ccccc2)cc1-c1n[nH]c(=S)n1C1CCCCC1 | u | 16µM* | 2.6µM* | 29 | -5% | -63%
Cc1cc(C(O)c2ncc(-c3cccc4ccccc34)[nH]2)ccc1F (stereo unspecified) | u | u | u | -14 | x | -27%
COc1ccc(N(C(=O)c2ccco2)C(C(=O)NC2CCCCC2)c2ccccc2)cc1 (stereo unspecified) | -31% | 16µM* | 26µM* | 1 | x | -6%
CN(C)c1ccc(-c2ccc3ncnc(NC4CC4)c3c2)cc1 | x | 8.2µM* | 13µM* | x | x | x
Clc1ccc(-c2cnc3cccnn23)cc1 | -7% | u | u | 10 | x | -16%
COc1ccccc1/C=N/NC(=O)c1cc2c(ccc3ccccc32)o1 | -5% | 16µM* | u | -9 | 3% | -1%
COc1ccccc1OCC(=O)NCC1CCCN(C(=O)c2ccccc2SC)C1 (stereo unspecified) | -21% | u | 15µM* | 14 | 1% | -2%
COc1ccc(Cl)cc1NC(=O)CN(C)C(=O)c1cccc2cccnc12 | -3% | u | u | 8 | 0% | -2%
O=C(Cn1c(-c2ccccc2)c[n+]2ccsc12)c1ccccc1 | 3% | 21µM* | u | 46 | 3% | -5%
O=C(CNC(=O)c1ccccc1F)OCc1cc(=O)n2nc(C3CC3)sc2n1 | -6% | -22% | 0% | x | 7% | -5%
SMILES | TGFb inhibitor | DT40 TDP1 CPT | TDP1 cell noCPT | IL1B secr inh | TDP1 block | HepG2 tox
COc1ccc(C(C)NC(=O)C2CCCC2)cc1OC (stereo unspecified) | 1% | 0% | -12% | 4 | 4% | -3%
Cc1cc2ccccn2c1C(C[N+](=O)[O-])c1ccc(N(C)C)cc1 (stereo unspecified) | -22% | 16µM* | u | 7 | 10% | -17%
CN(c1ccccc1)S(=O)(=O)c1cc(C(=O)OCC(=O)c2c(N)n(C)c(=O)n(C)c2=O)ccc1Cl | 8% | 26µM* | u | 21 | x | 0%
C/C(=N/NC(=O)c1cc2ccccc2cc1O)C1C(=O)c2ccccc2C1=O | -11% | -26% | -6% | -18 | -8% | -33%
O=c1c2ccccc2nc(SCc2ccccc2Cl)n1Cc1ccccc1 | 5% | -2% | -7% | 12 | -2% | -13%
Cc1c(C(=O)N2CCC(C)CC2)sc2ncn(CC(=O)N3CCC(C)CC3)c(=O)c12 | -8% | -17% | 27% | 11 | 7% | -2%
COc1ccccc1N=CC=C1OC(C)(C)C(C)(C)O1 | u | 0% | u | -75* | 6% | -44%
CC(=NCCc1c(C)[nH]c2ccc(OC(F)(F)F)cc12)C1=C(O)CC(c2ccccc2)CC1=O (stereo unspecified) | -13% | 4.6µM* | 3.3µM* | -12 | 4% | -21%
CCCCCOc1ccc(/C=C/c2c([N+](=O)[O-])c(=O)n(C)c(=O)n2C)cc1 | 4% | 18µM* | 21µM* | -86* | x | 3%
CCC(C)NC(=O)Cc1ccc(-c2ccccc2)cc1 (stereo unspecified) | -19% | u | 21µM* | -8 | 3% | -20%
CCc1cc(C(=O)Nc2c(C)nn(Cc3ccccc3Cl)c2C)no1 | 10% | u | u | x | 0% | 2%
C=CC[C@@H](Cc1ccc(F)cc1)C(=O)OC[C@@H]1CCCN1C(=O)[C@H](CC=C)CC(=O)N(CCO)Cc1ccccc1 | u | u | 18µM* | -61* | -3% | -27%
Cc1ccc(C)c(CSc2cn(CC(=O)N3CCCC3)c3ccccc23)c1 | 0% | u | u | x | 5% | -69%
COc1ccccc1N1CCN(C(=O)c2ccc3[nH]c(C)c(C)c3c2)CC1 | u | 1.3µM* | 1µM* | 38 | 8% | -3%
O=[N+]([O-])c1cc(S(=O)(=O)NCCN2CCOCC2)ccc1Sc1nnnn1-c1ccccc1 | u | 5.8µM* | 6.5µM* | -100* | 3% | -119%
CCC(C(=O)NCc1ccccc1)n1c(CSCCOc2ccccc2)nc2ccccc21 (stereo unspecified) | x | 23µM* | u | -6 | x | x

Assay outcomes as filed in PubChem BioAssay.
